Reference: PubChem BioAssay AID493191 (Broad Institute, 2011)
Hit rate of the full screen: of about 1,300 compounds, about 330 (25%) were called active. No rule for the calls is given here. A selection follows. Entries that show only a call come without a potency. Potency and affinity values are given separately.

Test: MALME3 melanoma cell viability loss, dose response, orthogonal assay for MITF inhibitor project, CellTiter-Glo, cherry-picked (AID 493191)
Conditions: CellTiter-Glo luminescence, 24 h; series mostly up to 35 µM

SMILES	outcome
CCOc1ccc(N(CC(=O)Nc2ccc(OC)cc2)S(C)(=O)=O)cc1	inactive
CCC(=O)Nc1cc2nn(-c3ccc(C)cc3)nc2cc1C	inactive
CC(=O)SC(C[N+](=O)[O-])c1cn(C(C)=O)c2ccccc12 (stereo not drawn)	inactive
CC1Cc2ccccc2N1C(=O)c1ccc(Br)o1 (stereo not drawn)	inactive
CCOC(=O)/C=c1/s/c(=C/c2ccc3cc(OC)ccc3c2)c(=O)n1CC(=O)NCC1CCCO1 (stereo not drawn)	inactive
O=C(Nc1ccc(-c2cn3c(n2)SCC3)cc1)c1ccco1	inactive
O=[N+]([O-])c1ccc(N/N=C/C=C/c2ccco2)cc1	inactive
O=C(NC1=NCCS1)C1COc2ccccc2O1 (stereo not drawn)	inactive
C/C(=N\NC(=O)C1COc2ccccc2O1)c1ccccn1 (stereo not drawn)	inactive
C/C(=N\NC(=O)COc1ccccc1-c1ccccc1)c1ccccn1	inactive
C=CCOc1ccc(/C=C2\SC(=S)N(CCC(=O)O)C2=O)cc1	inactive
Cc1c(C#N)c(NC(=O)CCl)n(Cc2cccs2)c1C	inactive
O=C(NCc1cccs1)c1nc2c(nnn2Cc2ccccc2Cl)c(=O)[nH]1	inactive
CC(=O)Oc1c(C(=O)c2nnc(C)o2)c(=O)n(Cc2ccccc2)c2ccccc12	inactive
COc1ccc(/C=N/NC(=O)Cc2cccs2)cc1	inactive
Cc1ccc(OCC(=O)N/N=C/c2ccc([N+](=O)[O-])o2)cc1	inactive
Cc1occc1C(=O)N/N=C/c1ccc(OCc2ccccc2)cc1	inactive
Cc1ccc(SCCC(=O)N2CCC(C)CC2)cc1	inactive
Cc1cc(/C=C(\C#N)C(=O)O)c(C)n1CC(C)C	inactive
Cc1ccc(SCCSc2ncccn2)cc1	inactive
Nc1c(-c2ccccc2)cnc2c(-c3ccccc3)cnn12	inactive
COc1ccccc1OCCN1CSC(=S)N(C)C1	inactive
O=C(Nc1ccc(F)cc1F)c1cc2ccccc2oc1=O	inactive
COc1ccc(C(=O)CN2Cc3ccccc3C2=N)cc1	inactive
O=C(Nc1ccccc1)O/N=C/c1ccc(F)cc1	inactive
CC1(C)Cc2c(sc(NC(=O)c3ccc4ncsc4c3)c2C(N)=O)C(C)(C)N1	inactive

SMILES	outcome
CCCN(CCC)C1=CC(=[N+]2CCCC2)CC(C)(C)C1	inactive
O=C(N/N=C/c1ccc(F)cc1)c1c(O)c2ccccc2[nH]c1=O	inactive
CC(C)C(=O)Nc1cccc(NC(=O)c2cc3ccccc3o2)c1	inactive
Cc1ccc(NC(=O)c2cc3ccccc3oc2=O)cc1S(=O)(=O)N(C)C	inactive
Cc1ccc(-c2nc(C#N)c(NCc3ccco3)o2)cc1	inactive
Cc1ccc2c(COC(=O)c3n[nH]c4ccccc34)cc(=O)oc2c1	inactive
N#C/C(C(=O)c1ccccc1)=C1/CCCCCN1	inactive
COc1ccc2c(c1OC)C(=O)N(c1ccc(C)cc1)C2	inactive
CCOc1cc(/C=C(/C#N)c2ccc(Cl)cc2)cc(Cl)c1OCC(=O)O	inactive
O=C(Nc1ccc2nc3n(c(=O)c2c1)CCCCC3)c1cc([N+](=O)[O-])ccc1F	inactive
CC(C)(C)C(=O)Nc1cc2nn(-c3ccccc3)nc2cc1Cl	inactive
Oc1ccc(-c2nnc(SCC3CCCCC3)o2)cc1	inactive
CC(=O)c1cccc(Nc2nc(-c3cccnc3)cs2)c1	inactive
CCOc1cc(/C=C\[N+](=O)[O-])ccc1OCC(=O)N1CCOCC1	inactive
C/C(=N/Nc1nc(C)c(C)s1)c1cccc([N+](=O)[O-])c1	inactive
CCOc1ccccc1NC(=O)C1C2CCC(O2)C1C(=O)O (stereo not drawn)	inactive
Cc1cc(/C(N)=N/OC(=O)Nc2ccc(Cl)cc2)no1	inactive
COc1ccc(NC(=O)c2cc3ccccc3oc2=O)c(OC)c1	inactive
COc1ccccc1/C=C/C=N/NC(=O)c1cccs1	inactive
Cc1ccccc1OCC(=O)Nc1cccc(C(=O)O)c1	inactive
COc1cccc(/C=N/NC(=O)c2cccs2)c1	inactive
COc1ccc(-c2noc(-c3cccs3)n2)cc1OC	inactive
N#CCSc1nc2ccccc2c2nc3ccccc3n12	inactive
CC1(C)CC(=O)c2cnc(N3CCc4ccccc43)nc2C1	inactive
Cc1cc(C(=O)CSc2nnc3ccccn23)c(C)n1-c1ccccc1	inactive
COc1ccccc1N(C(=O)CCl)c1cn(C(C)=O)c2ccccc12	inactive

SMILES	outcome
Cc1ccc2c(C(=O)CCl)c(C)[nH]c2c1	inactive
Cn1cc(C(=O)CCl)c2ccccc21	inactive
O=C(Nc1ccc(OC(F)(F)F)cc1)c1[nH]ncc1[N+](=O)[O-]	inactive
COC(=O)c1c(C)[nH]c(/C=N/Nc2ccccc2)c1C	inactive
COCc1nc(-c2ccc(-c3ccccc3)nc2OC)no1	inactive
C/C(=N\Nc1nccnc1Cl)c1ccc(O)c(C)c1	inactive
Nc1ccc2c(c1)OC1(CCCC1)O2	inactive
COc1cc(OC)cc(-c2oc(=O)c3cc(OC)c(OC)cc3c2C(F)(F)F)c1	inactive
COc1c(C)cccc1C(=O)Nc1ccc(N2CCN(S(C)(=O)=O)CC2)cc1	inactive
CC1CCN(c2ccc(NC(=O)c3cccnc3)cc2)CC1	inactive
CC(C)(C)c1ccc(C(=O)Nc2ccc(CC(=O)O)cc2)o1	inactive
CN1CCN(c2ccc(NC(=S)NC(=O)c3cccc4ccccc34)cc2)CC1	inactive
CCCCOC(=O)Nc1ccc2c(C)cc(=O)oc2c1	inactive
CC(C)N=C(NS(=O)(=O)c1ccccc1)C(Cl)(Cl)Cl	inactive
CC(=O)Oc1ccc(C)cc1-n1nc2ccccc2n1	inactive
NC(=O)c1ccccc1NC(=O)/C=C/c1cccc(Cl)c1	inactive
Nc1ccc(-c2ncc(-c3ccccc3)o2)cc1	inactive
N#C/C(=C\c1c[nH]c2ccccc12)C(=O)NC1CC1	inactive
Cc1ccc(NC(=O)c2cc3cccc([N+](=O)[O-])c3[nH]2)cc1	inactive
ClC1(Cl)CC1CSc1nnc(-c2ccncc2)o1 (stereo not drawn)	inactive
COc1cc(SC)ccc1C(=O)Nc1ccc(Br)cn1	inactive
COc1ccc(-n2ncc3c(N4CCCCC4)ncnc32)cc1	inactive
Cc1ccc(C(=O)c2coc3ccc(O)c(Cl)c23)cc1	inactive
COc1cccc(-c2ccc3c(N)c(C(=O)NC4CC4)sc3n2)c1	inactive
Cc1ccc(S(=O)(=O)CC(CN2CCCCC2)N2CCCCC2)cc1 (stereo not drawn)	inactive
O=S(=O)(CC(CN1CCCCC1)N1CCCCC1)c1ccc2ccccc2c1 (stereo not drawn)	inactive
